From PubChem BioAssay (NCI)
This is part of a sample that, as a whole, favours compounds with a hit. Of some 83,000 tested, about 20% had one in any assay.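 Note: values are percent growth. 100 is the growth of untreated cells, values between 100 and 0 indicate rising inhibition; between -100 and 0 indicates cell death.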 A number with no mark means an inactive call. Active and inactive are the calls of the source.

Test system: M14 melanoma
Assay: NCI-60 one-dose screen, 48 h (100 = growth as untreated, 0 = no growth, -100 = all killed)
Details: 10 µM unless noted
Protocol: Growth inhibition of the M14 human tumor cell line is measured as a screen for anti-cancer activity. Cells are grown in 96 well plates and exposed to the test compound for 48 hours. Compounds are tested at a single concentration, which is 10^-5 M for most compounds. The reported endpoint is percent growth (GI% or GIPRCNT), where numbers from 0 - 100% represent growth inhibition, and numbers from -100% - 0 represent cell death. For example, a value of 40 represents 60% growth inhibition. A value of 0 means no net growth occurred over the course of the experiment. A value of -40 indicates 40% of cells at the beginning of the experiment died by the end of the experiment. A value of -100 means all cells are dead at the end of the experiment.
NCI-60 Human Tumor Cell Lines Screen was performed using the standard one-dose NCI protocol, which is described in more detail at https://dtp.cancer.gov/discovery_development/nci-60/default.htm.
Compounds with GIPRCNT values below 10 were considered active. Activity score was based on GIPRCNT using the following formula: […]
Score is 0 for GIPRCNT values of 100 or above, 50 for GIPRCNT values of 0, and 100 for GIPRCNT values of -100.

SMILES	growth
Cc1nn2c(-c3nc4cc(Cl)c(Cl)cc4[nH]3)c(-c3ccc(F)cc3)nc2s1	30.1%
COc1ccc(-c2nc(SCC(=O)Nc3ccc(C(C)=O)cc3)[nH]c(=O)c2C#N)cc1	87.6%
Cn1c(=O)c2c(nc(Br)n2CC(=O)Nc2ccc(F)cc2)n(C)c1=O	99.7%
C/C(=N\Nc1ccc2ccccc2n1)c1ccccn1	-24.6% (active)
COc1cnc2c(c1)C(=O)c1c-2n(CCCNC(C)C)c(=O)c2cc([N+](=O)[O-])ccc12	-76.8% (active)
Fc1ccc(Nc2ccc3c(OCCCN4CCOCC4)cccc3n2)cc1F	69.2%
N=C(N)N=Nc1ccc(O)cc1	81.6% [100 µM]
CC1(C)C(=O)CC[C@]2(C)[C@H]3C(=O)C=C4[C@@H]5C[C@@](C)(C(=O)NCCNCCN)CC[C@]5(C)CC[C@@]4(C)[C@]3(C)CC[C@@H]12	90.6%
O=C1C=C(C(O)c2ccc(O)cc2)C(=O)c2ccccc21 (stereo not given)	79.5%
Cn1c(=O)c2c(ncn2CC(=O)Nc2ccc(S(N)(=O)=O)cc2)n(C)c1=O	97.1%
O=C1c2cc3c(cc2-c2c1c1ccc(Cl)cc1c(=O)n2C[C@H](O)[C@@H](O)[C@H](O)CO)OCO3	4.34% (active)
O=C(O)c1cccc2c1C(=O)N(c1ccc3c(c1)Cc1ccccc1-3)C2=O	119%
CC1c2ccccc2N(S(=O)(=O)c2ccccc2)C1C (stereo not given)	77.6%
COc1ccc2nc(-c3c(-c4ccccc4)nc4ncccn34)[nH]c2c1	107%
Fc1ccc2nc(-c3cc(-c4ccc5c(c4)OCO5)n[nH]3)[nH]c2c1	49.5%
C=C1C(=O)O[C@H]2[C@H]1CC/C(COC(=O)NCc1cc3ccccc3[nH]1)=C\CC[C@@]1(C)O[C@@H]21	-27.9% (active)
O=C(N/N=C/c1ccccc1SSc1ccccc1/C=N/NC(=O)c1ccccc1)c1ccccc1	12.9%
CC1(C)CC[C@]2(C(=O)NCCNCCN)CC[C@]3(C)C(=CC[C@@H]4[C@@]5(C)CCC(=O)C(C)(C)[C@@H]5CC[C@]43C)[C@@H]2C1	-63.4% (active)
O=C(Nc1ccc(/C=C2\SC(=O)N(Cc3ccc(OC(F)(F)F)cc3)C2=O)cc1)c1ccc(Cl)c([N+](=O)[O-])c1	104%
COc1ccc(-c2cc(/C=C/C(=O)c3ccc(N)cc3)[nH]n2)cc1	23%

SMILES	growth
Cc1cc(C)c(NC(=O)c2sc3nc4c(cc3c2N)CCCC4)c(C)c1	24.5%
COc1cccc(-c2nn(-c3ccccc3)cc2-c2ccnc(NCCNS(=O)(=O)c3ccc(C(F)(F)F)cc3)c2)c1	13.6%
N=c1ccc2nc3c(cc(N)c4ccccc43)oc-2c1	-100% (active)
CCC1C(=O)COC1=O (stereo not given)	93.2%
CN1CCN(CC#CCn2c3c(c4ccccc42)C[C@]2(C)[C@H]4CC[C@@H]5[C@H]6[C@H]7OC(=O)[C@@]6(CCC7(C)C)CC[C@@]5(C)[C@]4(C)CC[C@H]2C3(C)C)CC1	80.9%
COc1ccc(OCC(CO)N2CCN(c3ccccc3)CC2)cc1 (stereo not given)	99.8%
COc1ccc(C2=NN(c3nc(-c4ccc(OC)cc4)c(C#N)c(=O)n3C)C(=O)CC2)cc1	95.4%
O=c1[nH]ncc(Br)c1Br	-84.8% (active)
Cn1cc(-c2csc(-c3cn(CCN)c4ccc(Br)cc34)n2)c2cccnc21	86.1%
CC(=O)c1c(C)[nH]c(-c2nc3ccc(N4CCN(C)CC4)cc3[nH]2)c1-c1ccc2c(c1)OCCO2	40.1%
CCCCC(=O)OC1CCCCC1C (stereo not given)	95.4%
COc1ccc(-c2n[nH]nc2-c2cc3ccccc3s2)cc1O	12.4%
O=S(=O)(NCCNc1cc(-c2cn(-c3ccccc3)nc2-c2cccc(O)c2)ccn1)c1ccc(Cl)cc1	23.5%
Cc1cc(C)n(Cc2cc(C(C)(C)C)cc(C(C)(C)C)c2)c(=O)c1C#N	89.8%
C=C(C)[C@@H]1CC[C@]2(C(=O)OC)CC[C@]3(C)[C@H](CC[C@@H]4[C@@](C)(CC/C(N)=N/O)[C@H](C(=C)C)CC[C@]43C)[C@@H]12	99.1%
CC(=O)OCCCCCCn1c2ccccc2c2c3c(c4c5ccccc5n(C)c4c21)C(=O)N(O)C3=O	65.4%
OCC(CO)(CCl)CCl	89.4%
O=C(NO)c1ccc(Cn2c(=O)n(-c3ccccc3)c(=O)c3ccccc32)cc1	2.72% (active)
CC(=O)Cc1nsc(NC(=O)c2ccoc2COc2ccccc2)n1	95.4%
CCc1cccc(CC)c1NC(=O)c1sc2nc3c(cc2c1N)CCCC3	52%
